# Test results from PubChem BioAssay (NCATS).
# A number with no mark means an inactive call. Results filed as inconclusive are left out. The source made the active and inactive calls. Unless noted, calls come from the whole dose curve; as a rule, active = well fitted curve in either direction with a large enough effect (not every such curve was filed as active); inconclusive = small, poorly fitted or top-dose-only effect, or another doubt; inactive = flat fitted curve, though single readings scatter.
# Columns and labels:
# [1] = AP1 Signaling Pathway (AID 357); conditions: ME-180 AP-1-bla reporter, EGF-induced, beta-lactamase ratio, 5 h; at 17.2 µM (top of the series) unless noted;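 note: ME-180 reporter cells stimulated with EGF at its EC50 level; % is set by controls: 0 for no effect and ±100 for the full control effect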
# Outline: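 Cells are seeded overnight, exposed to compound titrations and an EC50 level of EGF for 5 hours at 37 °C, then loaded with CCF4 dye for 2.5 hours. Beta-lactamase activity under the AP-1 element is read as a blue/green ratio.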
# [2] = Stat Signaling Pathway (AID 446); conditions: ME-180 SIE beta-lactamase reporter, IL-6 stimulated, 5 h; at 17.2 µM (top of the series) unless noted;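 note: ME-180 cervical cancer cells given 40 pM IL-6 alongside compound; SIE-controlled beta-lactamase reporter measured as 460/530 nm FRET emission ratio; % is set by controls: 0 for no effect and ±100 for the full control effect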
# Outline: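 ME-180 cells carrying a SIE-driven beta-lactamase reporter are stimulated with 40 pM IL-6 for 5 h at 37C in the presence of compound. The 460/530 nm FRET substrate ratio is read after 2.5 h at RT. Data are normalised to 300 pM IL-6 and to 125 nM JAK inhibitor controls.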
# [3] = biological target: Glucocorticoid receptor (Homo sapiens) (UniProt P04150); assay: GR-GFP Redistribution (AID 450;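 active = compounds whose dose series gives a full or clear partial fitted curve of increased nuclear translocation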; note: potency is the fitted concentration of half-maximal effect)
# Sequence of Glucocorticoid receptor (Homo sapiens) (P04150 whole entry, looked up, the tested form may be a part): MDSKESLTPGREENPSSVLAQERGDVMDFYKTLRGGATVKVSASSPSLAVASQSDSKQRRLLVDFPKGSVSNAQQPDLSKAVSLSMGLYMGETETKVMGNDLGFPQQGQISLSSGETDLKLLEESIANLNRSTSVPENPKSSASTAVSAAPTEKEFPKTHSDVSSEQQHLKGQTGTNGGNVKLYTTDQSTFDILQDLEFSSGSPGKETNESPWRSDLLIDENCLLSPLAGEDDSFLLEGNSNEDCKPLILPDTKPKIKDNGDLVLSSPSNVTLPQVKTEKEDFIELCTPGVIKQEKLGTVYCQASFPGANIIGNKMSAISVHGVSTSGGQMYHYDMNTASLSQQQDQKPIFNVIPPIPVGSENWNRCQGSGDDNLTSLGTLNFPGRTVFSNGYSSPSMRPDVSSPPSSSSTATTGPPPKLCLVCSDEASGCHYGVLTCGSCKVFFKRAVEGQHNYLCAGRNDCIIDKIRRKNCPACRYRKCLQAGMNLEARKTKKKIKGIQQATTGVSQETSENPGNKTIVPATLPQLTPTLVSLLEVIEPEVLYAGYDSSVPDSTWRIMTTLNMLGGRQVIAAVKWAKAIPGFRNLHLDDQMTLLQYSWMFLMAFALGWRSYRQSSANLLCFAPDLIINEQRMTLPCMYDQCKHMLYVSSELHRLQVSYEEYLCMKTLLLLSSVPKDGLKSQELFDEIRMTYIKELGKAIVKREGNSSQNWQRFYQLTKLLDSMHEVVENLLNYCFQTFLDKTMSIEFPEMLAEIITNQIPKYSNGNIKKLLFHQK
# [4] = biological target: Glucocorticoid receptor (Homo sapiens) (UniProt P04150); assay: GR-EFC Redistribution (AID 451; calls by dose curve; note: potency is the fitted concentration of half-maximal effect); conditions: CHO-K1 GR-EFC translocation, beta-gal luminescence, 2 h
# Outline: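 CHO-K1 cells expressing nuclear EA and GR-ED fragments of b-gal; compounds titrated up to 46 uM final, 2 h at 37 C. GR nuclear translocation read as complemented b-gal luminescence after 1 h RT detection.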
# [5] = biological target: Mitogen-activated protein kinase 10 (Mus musculus) (UniProt Q61831); assay: JNK3 AlphaScreen Assay (AID 530);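 note: kinase came from lysate of stimulated human HepG2 cells; signal reports phosphorylation of biotinylated GST-cJun 1-79 at Ser73 with 10 µM ATP; % is set by controls: 0 for no effect and ±100 for the full control effect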
# Outline: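 qHTS format: compounds tested as titrations against IL-1beta/TNF-alpha-activated HepG2 lysate JNK3 with biotin-GST-cJun substrate and 10 uM ATP at room temperature. Loss of anti-phospho-cJun AlphaScreen signal indicates inhibition.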
# [6] = biological target: 3',5'-cyclic-AMP phosphodiesterase 4B (Homo sapiens) (UniProt Q07343); assay: qHTS Assay for Inhibitors of PDE-IV (AID 607; active = well fitted activation curve with a large enough effect in the main read-out, with a control signal flat, not every such curve was filed as active; note: % of control where 0% means no effect)
# Sequence of 3',5'-cyclic-AMP phosphodiesterase 4B (Homo sapiens) (Q07343 whole entry, looked up): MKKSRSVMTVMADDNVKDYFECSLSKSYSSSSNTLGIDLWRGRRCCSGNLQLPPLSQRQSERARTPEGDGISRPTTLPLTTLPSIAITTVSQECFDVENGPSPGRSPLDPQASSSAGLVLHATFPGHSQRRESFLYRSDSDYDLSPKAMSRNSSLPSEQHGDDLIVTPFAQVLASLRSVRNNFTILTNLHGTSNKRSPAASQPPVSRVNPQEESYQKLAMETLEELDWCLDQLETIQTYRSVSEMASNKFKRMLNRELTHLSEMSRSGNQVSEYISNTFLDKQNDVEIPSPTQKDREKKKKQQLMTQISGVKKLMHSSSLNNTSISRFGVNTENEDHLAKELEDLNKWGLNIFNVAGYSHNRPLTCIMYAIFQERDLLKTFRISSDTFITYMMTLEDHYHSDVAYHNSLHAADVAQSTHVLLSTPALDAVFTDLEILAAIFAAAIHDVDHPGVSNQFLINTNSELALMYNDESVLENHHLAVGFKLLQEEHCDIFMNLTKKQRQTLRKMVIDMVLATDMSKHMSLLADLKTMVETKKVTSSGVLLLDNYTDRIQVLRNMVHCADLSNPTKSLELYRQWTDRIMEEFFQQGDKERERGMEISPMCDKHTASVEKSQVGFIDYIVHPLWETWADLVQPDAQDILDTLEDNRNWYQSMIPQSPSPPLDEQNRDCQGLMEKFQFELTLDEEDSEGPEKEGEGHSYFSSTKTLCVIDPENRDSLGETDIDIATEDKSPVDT
# Outline: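 HEK293 ACTOne cells with CNG channel (1000/well), endogenous PDE4; membrane potential dye, compounds up to 22.9 uM final. Fluorescence Ex 535/Em 590; RO 20-1724 (100 uM final) as reference.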
# [7] = qHTS Assay for Identification of Small Molecule Agonists for Thrombopoietin (TPO) Signaling Pathway (AID 917; active = well fitted curve in the direction sought with a large enough effect; an effect the other way counts as inactive or inconclusive; note: % is set by controls: 0 for no effect and ±100 for the full control effect)
# Outline: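 Activators of TPO signaling were sought in murine Ba/F3 cells transfected with the human receptor, using a luciferase gene driven by the Glycoprotein IIb promoter; 24-hr compound exposure at 37 C alongside 26 pM TPO, in IL-3-free medium.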
# [8] = biological target: Pyruvate kinase (Leishmania mexicana) (UniProt Q27686); assay: qHTS Validation Assay for Inhibitors of Leishmania Mexicana Pyruvate Kinase (AID 945; active = well fitted curve in the direction sought with a large enough effect; an effect the other way counts as inactive or inconclusive;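 note: 0% = DMSO only neutral control wells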)
# Sequence of Pyruvate kinase (Leishmania mexicana) (Q27686 2-499 E452W): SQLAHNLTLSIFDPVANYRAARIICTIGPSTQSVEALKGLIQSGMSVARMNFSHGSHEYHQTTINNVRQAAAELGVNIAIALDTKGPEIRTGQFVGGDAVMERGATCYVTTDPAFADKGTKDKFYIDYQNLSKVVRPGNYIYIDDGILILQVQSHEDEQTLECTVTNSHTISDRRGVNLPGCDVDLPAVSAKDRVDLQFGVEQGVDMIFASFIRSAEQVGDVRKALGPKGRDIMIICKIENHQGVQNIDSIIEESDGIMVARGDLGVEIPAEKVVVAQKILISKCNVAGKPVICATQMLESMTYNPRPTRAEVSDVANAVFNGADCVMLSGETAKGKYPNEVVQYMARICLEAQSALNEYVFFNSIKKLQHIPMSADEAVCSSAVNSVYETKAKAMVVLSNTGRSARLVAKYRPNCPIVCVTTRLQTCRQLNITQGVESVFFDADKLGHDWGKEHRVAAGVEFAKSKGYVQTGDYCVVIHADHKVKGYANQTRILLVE
# Outline: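 Compounds are tested as eight-point concentration series. Reactions contain 0.2 nM LmPYK E451W, 0.5 mM PEP, 0.1 mM ADP, 7 mM MgCl2 and 50 mM KCl at pH 7.2, run 1 h at room temperature, then read by PKLight luminescence.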
# [9] = biological target: Pyruvate kinase PKM (Homo sapiens) (UniProt P14618); assay: qHTS Assay for Activators of Human Muscle Pyruvate Kinase (AID 954; active = well fitted curve in the direction sought with a large enough effect, not every such curve was filed as active;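 note: 0% = uninhibited enzyme and -100% = no enzyme or full thiadiazolimine inhibition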)
# Sequence of Pyruvate kinase PKM (Homo sapiens) (P14618 whole entry, looked up): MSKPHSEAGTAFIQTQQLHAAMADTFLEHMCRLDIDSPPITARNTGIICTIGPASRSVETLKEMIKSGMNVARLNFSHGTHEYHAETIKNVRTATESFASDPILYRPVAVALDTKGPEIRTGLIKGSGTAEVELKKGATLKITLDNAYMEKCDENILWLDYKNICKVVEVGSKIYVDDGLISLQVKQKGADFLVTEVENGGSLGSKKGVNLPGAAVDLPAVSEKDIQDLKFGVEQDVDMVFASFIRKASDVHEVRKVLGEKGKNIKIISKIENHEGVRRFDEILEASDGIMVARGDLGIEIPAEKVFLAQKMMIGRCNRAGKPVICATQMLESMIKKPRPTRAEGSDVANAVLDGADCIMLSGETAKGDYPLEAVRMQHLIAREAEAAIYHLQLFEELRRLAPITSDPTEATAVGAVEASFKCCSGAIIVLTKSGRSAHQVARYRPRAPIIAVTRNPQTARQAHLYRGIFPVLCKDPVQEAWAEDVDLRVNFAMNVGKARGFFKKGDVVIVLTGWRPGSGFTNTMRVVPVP
# Outline: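 Purified human PKM2 (0.1 nM) with 0.5 mM PEP (Km) and 0.1 mM ADP in 50 mM imidazole pH 7.2, KCl, MgCl2, 1 h at room temperature; ATP formed read by coupled luciferase luminescence. Normalized to no-enzyme/110 uM thiadiazolimine inhibition; 0.3 nM enzyme column for activation.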
# [10] = biological target: Alpha-galactosidase A (Homo sapiens) (UniProt P06280); assay: Counterscreen for Glucocerebrosidase Inhibitors: qHTS Assay for Human alpha-Galactosidase at pH 4.5 (AID 992; active = well fitted curve in the direction sought with a large enough effect; an effect the other way counts as inactive or inconclusive; note: 0% is about no effect)
# Sequence of Alpha-galactosidase A (Homo sapiens) (P06280 whole entry, looked up): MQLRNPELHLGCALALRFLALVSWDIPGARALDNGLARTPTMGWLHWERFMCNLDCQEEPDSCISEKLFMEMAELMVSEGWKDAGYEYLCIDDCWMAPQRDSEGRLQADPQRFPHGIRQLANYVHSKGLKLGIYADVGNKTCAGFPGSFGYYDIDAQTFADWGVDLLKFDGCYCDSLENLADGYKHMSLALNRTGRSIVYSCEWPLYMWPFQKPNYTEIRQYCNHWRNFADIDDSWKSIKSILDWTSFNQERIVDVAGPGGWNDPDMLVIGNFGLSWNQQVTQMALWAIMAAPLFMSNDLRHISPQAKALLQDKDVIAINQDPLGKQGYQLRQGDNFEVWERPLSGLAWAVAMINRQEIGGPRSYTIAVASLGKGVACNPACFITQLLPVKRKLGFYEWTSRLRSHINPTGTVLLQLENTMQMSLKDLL
# Outline: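 Human enzyme (2 nM) with 80 uM 4-methylumbelliferyl alpha-D-galactopyranoside in 50 mM citric acid, 0.005% Tween-20, pH 4.5, 20 min at room temperature. Compounds 0.7 nM–77 uM; fluorescence Ex 365/Em 440 after pH 10 stop; AC50 from Hill fits.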
# [11] = biological target: alpha-glucosidase (Oryza sativa, rice) (UniProt Q653V4); assay: Counterscreen for Glucocerebrosidase Inhibitors: qHTS Assay for Rice alpha-Glucosidase at pH 5.0 (AID 997; active = well fitted curve in the direction sought with a large enough effect; an effect the other way counts as inactive or inconclusive;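 note: 0% = full activity with enzyme and -100% = basal without enzyme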)
# Outline: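 Rice alpha-glucosidase (4 nM final) with 400 uM 4-methylumbelliferyl-alpha-D-glucopyranoside in citrate buffer pH 5.0, 20 min at room temperature, stopped at pH 10; fluorescence 365/440 nm, compounds 0.7 nM–77 uM, AC50 from Hill fits.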
# [12] = biological target: Cytochrome P450 2C9 (Homo sapiens) (UniProt P11712); assay: qHTS Assay for Inhibitors and Substrates of Cytochrome P450 2C9 (AID 883; active = well fitted curve in the direction sought with a large enough effect; an effect the other way counts as inactive or inconclusive; note: potency is the fitted concentration of half-maximal effect; nearly all actives have a fitted effect of over 60% in size)
# Sequence of Cytochrome P450 2C9 (Homo sapiens) (P11712 whole entry, looked up): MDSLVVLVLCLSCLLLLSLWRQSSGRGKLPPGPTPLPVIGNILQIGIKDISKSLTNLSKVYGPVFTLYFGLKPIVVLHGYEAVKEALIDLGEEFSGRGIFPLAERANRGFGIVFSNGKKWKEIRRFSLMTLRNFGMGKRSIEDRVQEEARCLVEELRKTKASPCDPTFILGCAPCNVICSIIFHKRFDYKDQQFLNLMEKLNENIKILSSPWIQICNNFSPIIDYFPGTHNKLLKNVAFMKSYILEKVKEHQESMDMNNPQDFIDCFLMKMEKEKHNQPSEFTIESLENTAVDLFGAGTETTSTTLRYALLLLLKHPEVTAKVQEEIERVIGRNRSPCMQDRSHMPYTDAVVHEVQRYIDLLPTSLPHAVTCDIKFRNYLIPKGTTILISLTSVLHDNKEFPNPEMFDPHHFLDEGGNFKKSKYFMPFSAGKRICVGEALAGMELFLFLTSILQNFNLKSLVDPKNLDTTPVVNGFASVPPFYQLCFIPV
# Outline: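 10nM CYP2C9 + 100uM Luciferin-H (=KM), 25mM KPO4; cpd 10 min 37C; NADPH regen, 60 min 37C; stop/detect with P450 Glo-Buffer 20 min; luminescence. Norm. to 57uM sulphaphenazole as full inhibition.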
# [13] = biological target: Cytochrome P450 3A4 (Homo sapiens) (UniProt P08684); assay: qHTS Assay for Activators of Cytochrome P450 3A4 (AID 885; active = well fitted curve in the direction sought with a large enough effect; an effect the other way counts as inactive or inconclusive; note: nearly all actives have a fitted effect of over 65% in size)
# Sequence of Cytochrome P450 3A4 (Homo sapiens) (P08684 whole entry, looked up): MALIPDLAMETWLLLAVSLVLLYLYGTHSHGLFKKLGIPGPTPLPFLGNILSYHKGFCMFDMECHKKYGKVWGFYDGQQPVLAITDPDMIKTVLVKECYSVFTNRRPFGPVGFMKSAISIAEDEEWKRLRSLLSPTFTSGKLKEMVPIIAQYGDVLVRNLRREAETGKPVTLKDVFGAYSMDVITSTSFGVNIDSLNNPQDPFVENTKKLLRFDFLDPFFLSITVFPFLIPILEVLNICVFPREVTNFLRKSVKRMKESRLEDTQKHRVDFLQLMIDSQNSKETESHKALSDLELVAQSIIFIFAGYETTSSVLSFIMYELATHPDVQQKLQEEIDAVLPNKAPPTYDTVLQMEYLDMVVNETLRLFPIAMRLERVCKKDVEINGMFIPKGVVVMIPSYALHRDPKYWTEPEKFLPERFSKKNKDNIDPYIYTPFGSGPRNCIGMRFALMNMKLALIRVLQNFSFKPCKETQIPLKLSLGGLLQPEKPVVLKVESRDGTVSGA
# Outline: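 Human CYP3A4 (20 nM) with Luciferin-PPXE at 25 uM (its KM) in 200 mM KPO4; 10 min compound preincubation, then NADPH regeneration and 60 min reaction at RT. Luciferin read by luminescence; normalized to 57 uM ketoconazole full inhibition.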
# [14] = biological target: Muscarinic acetylcholine receptor M1 (Rattus norvegicus) (UniProt P08482); assay: qHTS Assay for Antagonists of Acetylcholine Muscarinic M1 Receptor: Kinetic Measurement of Intracellular Calcium Response (AID 943; active = well fitted curve in the direction sought with a large enough effect; an effect the other way counts as inactive or inconclusive;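 note: Fluo-4 calcium signal as peak divided by basal fluorescence over 4 min; nearly all actives have a fitted effect of over 75% in size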)
# Sequence of Muscarinic acetylcholine receptor M1 (Rattus norvegicus) (P08482 whole entry, looked up): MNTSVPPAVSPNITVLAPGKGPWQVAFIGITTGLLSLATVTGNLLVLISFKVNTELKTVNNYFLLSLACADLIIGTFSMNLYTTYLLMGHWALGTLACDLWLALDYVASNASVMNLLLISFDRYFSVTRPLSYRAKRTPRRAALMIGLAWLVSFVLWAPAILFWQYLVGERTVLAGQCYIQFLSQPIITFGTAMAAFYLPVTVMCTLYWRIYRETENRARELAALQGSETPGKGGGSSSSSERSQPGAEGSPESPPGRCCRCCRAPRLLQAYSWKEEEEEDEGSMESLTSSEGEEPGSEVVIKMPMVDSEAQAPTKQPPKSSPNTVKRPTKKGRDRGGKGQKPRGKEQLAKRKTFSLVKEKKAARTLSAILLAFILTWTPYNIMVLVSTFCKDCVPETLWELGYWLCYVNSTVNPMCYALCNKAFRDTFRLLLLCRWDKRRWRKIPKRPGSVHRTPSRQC
# Outline: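 CHO cells stably expressing rat M1 were loaded with no-wash Fluo-4 dye for 1 h at 37C, pre-incubated 10 min with compound, then challenged with EC80 carbachol (100 nM final); kinetic calcium read 4 min, peak/basal ratio.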
# [15] = biological target: Guanine nucleotide-binding protein G(i) subunit alpha-1 (Homo sapiens) (UniProt P63096); assay: qHTS Assay for Inhibitors of RGS12 GoLoco Motif Activity (Green Fluorophore) (AID 879; active = well fitted curve in the direction sought with a large enough effect; an effect the other way counts as inactive or inconclusive;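 note: 0% = labeled peptide with Gαi1 and full inhibition = labeled peptide alone without protein; negative values mean loss of peptide binding seen as reduced polarization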)
# Sequence of Guanine nucleotide-binding protein G(i) subunit alpha-1 (Homo sapiens) (P63096 whole entry, looked up): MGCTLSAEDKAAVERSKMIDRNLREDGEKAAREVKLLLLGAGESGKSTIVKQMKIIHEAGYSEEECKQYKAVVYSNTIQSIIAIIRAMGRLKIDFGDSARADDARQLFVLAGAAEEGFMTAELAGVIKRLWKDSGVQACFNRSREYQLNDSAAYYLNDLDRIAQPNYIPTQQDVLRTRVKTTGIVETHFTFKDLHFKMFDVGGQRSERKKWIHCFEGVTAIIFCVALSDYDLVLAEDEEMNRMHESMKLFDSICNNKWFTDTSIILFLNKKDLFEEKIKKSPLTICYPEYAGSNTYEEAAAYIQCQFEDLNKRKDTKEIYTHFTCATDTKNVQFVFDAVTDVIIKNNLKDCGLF
# Outline: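 Fluorescence polarization assay: 50 nM Gαi1 with 10 nM FITC-labeled RGS12 GoLoco peptide in 10 mM Tris pH 7.5, 150 mM NaCl, 0.1 mM GDP, 0.05% NP40, 10 min at room temperature with compound.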
compound,measurement,setting,value
CCCCCCCCCCCCCCCCCCOC[C@@H](COP(=O)([O-])OCC[N+](C)(C)C)OC,"activity change, negative = inhibition",[1],29% [at 38 µM]
same,"activity, negative = inhibition",[2],4.35% [at 38 µM]
same,Potency,[3],> 46 µM
same,Potency,[4],> 46 µM
same,Potency,[5],inactive
same,Potency,[6],inactive
same,Potency,[7],inactive
same,Potency,[8],inactive
same,outcome,[9],inactive
same,outcome,[10],inactive
same,outcome,[11],inactive
CCc1nc2sc3c(c2c(=O)o1)CCCC3,"activity change, negative = inhibition",[1],-11.3%
same,"activity, negative = inhibition",[2],3.67%
same,Potency,[3],> 20.6 µM
N#Cc1c(N)n(CCOC(=O)c2cccc(Br)c2)c2nc3ccccc3nc12,"activity change, negative = inhibition",[1],-0.25%
same,"activity, negative = inhibition",[2],16.2%
same,Potency,[3],> 20.6 µM
CCCCCNc1nc(N2CCCC2)c2c(c1C#N)CCN(C)C2,"activity change, negative = inhibition",[1],3.36%
same,"activity, negative = inhibition",[2],-7.71%
same,Potency,[3],> 20.6 µM
CCOC(=O)c1c(NC(=O)CCN2CCOCC2)sc2c1CC(C)(C)OC2,"activity change, negative = inhibition",[1],-21.7%
same,"activity, negative = inhibition",[2],-5.77%
same,Potency,[3],> 20.6 µM
Cc1cc(Cc2cc(Cc3cc(C)cc(C(C)(C)C)c3O)c(C)cc2C)c(O)c(C(C)(C)C)c1,"activity change, negative = inhibition",[1],-2.73% [at 7.69 µM]
same,"activity, negative = inhibition",[2],-3.85% [at 7.69 µM]
same,Potency,[3],> 46 µM
same,Potency,[4],> 9.22 µM
same,"activity change, negative = inhibition",[5],-4.33% [at 11.4 µM]
same,Potency,[6],inactive
same,Potency,[12],3.16 µM (active)
Cc1ccc(N2C(=O)CC(N(O)C3CC(=O)N(c4ccc(C)cc4)C3=O)C2=O)cc1 (configuration not stated),"activity change, negative = inhibition",[1],-20.5%
same,"activity, negative = inhibition",[2],-25.3%
same,Potency,[3],> 20.6 µM
COc1ccc2c(c1)CN([C@H](C)[C@@H]1CC[C@@H]3[C@H]4CC[C@H]5C[C@@H](O)CC[C@@]5(C)[C@H]4CC[C@]31C)CO2,"activity change, negative = inhibition",[1],23.1% [at 7.69 µM]
same,"activity, negative = inhibition",[2],-2.48% [at 7.69 µM]
same,Potency,[3],> 46 µM
same,Potency,[4],> 9.22 µM
same,"activity change, negative = inhibition",[5],-1.53% [at 11.4 µM]
same,Potency,[6],inactive
CCc1nc(NC2CCCCC2)c(C#N)c2c1COC(C)(C)C2,"activity change, negative = inhibition",[1],7.15%
same,"activity, negative = inhibition",[2],7.37%
same,Potency,[3],> 20.6 µM
O=C1[C@@H]2C=CC=CC2=NC(=S)N1CCN1CCC(=C(c2ccc(F)cc2)c2ccc(F)cc2)CC1,"activity change, negative = inhibition",[1],26.4% [at 38 µM]
same,"activity, negative = inhibition",[2],6.96% [at 38 µM]
same,Potency,[3],> 46 µM
same,Potency,[4],> 46 µM
same,Potency,[5],inactive
same,Potency,[13],inactive
same,Potency,[7],inactive
same,Potency,[14],inactive
same,Potency,[8],inactive
same,outcome,[9],inactive
same,outcome,[10],inactive
Cc1c(C)c2cc(Cl)c(O)c(CN3CCCC(C)C3)c2oc1=O (configuration not stated),"activity change, negative = inhibition",[1],14.1%
same,"activity, negative = inhibition",[2],-3.87%
same,Potency,[3],> 20.6 µM
Cc1cccc(NC(=O)c2c(C)cc(=O)oc2C)n1,"activity change, negative = inhibition",[1],-0.882%
same,"activity, negative = inhibition",[2],4.29%
same,Potency,[3],> 20.6 µM
COC(=O)CN(c1nc(C)c(Cl)c(OC)n1)S(=O)(=O)c1ccc(C)cc1,"activity change, negative = inhibition",[1],6.71%
same,"activity, negative = inhibition",[2],3.43%
same,Potency,[3],> 20.6 µM
Cc1cc2c(c(=O)n1Cc1ccccn1)C(c1ccc3c(c1)OCO3)C(C#N)=C(N)O2 (configuration not stated),"activity change, negative = inhibition",[1],-7.52%
same,"activity, negative = inhibition",[2],-11.7%
same,Potency,[3],> 20.6 µM
N#Cc1c(SCC(N)=O)nsc1SCc1ccc(Cl)cc1,"activity change, negative = inhibition",[1],-15.5%
same,"activity, negative = inhibition",[2],-18%
same,Potency,[3],> 20.6 µM
NC(Cc1ccc(Oc2ccc(O)cc2)cc1)C(=O)O (configuration not stated),"activity change, negative = inhibition",[1],-2.36%
same,"activity, negative = inhibition",[2],-1.48%
same,Potency,[3],> 20.6 µM
CN1C2C=C3C(C#N)=C(N)C(C#N)(C#N)[C@@H](c4cccs4)C3C1CC2 (some centres not stated),"activity change, negative = inhibition",[1],17.2%
same,"activity, negative = inhibition",[2],13.6%
same,Potency,[3],> 20.6 µM
C[C@H](CCC(=O)O)[C@H]1CC[C@@H]2[C@H]3CC[C@H]4C[C@@H](O)CC[C@@]4(C)[C@H]3CC[C@]21C,"activity change, negative = inhibition",[1],13.9%
same,"activity, negative = inhibition",[2],-1.14%
same,Potency,[3],> 20.6 µM
same,Potency,[4],> 20.6 µM
same,Potency,[5],inactive
same,Potency,[6],inactive
COc1ccc(CCn2c(=N)c(C(=O)NCc3ccco3)cc3c(=O)n4ccccc4nc32)cc1,"activity change, negative = inhibition",[1],-1.64%
same,"activity, negative = inhibition",[2],2.96%
same,Potency,[3],> 20.6 µM
COc1ccccc1-n1c(N)c(C(=O)NCC2CCCO2)c2nc3ccccc3nc21 (configuration not stated),"activity change, negative = inhibition",[1],19.4%
same,"activity, negative = inhibition",[2],-0.0521%
same,Potency,[3],> 20.6 µM
CCCCCC[C@@H]([C@H](C)O)n1cnc2c(N)ncnc21,"activity change, negative = inhibition",[1],-20.5% [at 38 µM]
same,"activity, negative = inhibition",[2],25.6% [at 38 µM]
same,Potency,[3],> 46 µM
same,Potency,[4],> 46 µM
same,Potency,[5],inactive
same,Potency,[6],inactive
same,outcome,[15],inactive
same,Potency,[7],inactive
same,Potency,[14],inactive
same,Potency,[8],inactive
same,outcome,[9],inactive
same,outcome,[10],inactive
same,outcome,[11],inactive
CCOC(=O)CSc1nnc2n(C3CCCCC3)c(=O)c3c4c(sc3n12)CCCC4,"activity change, negative = inhibition",[1],-9.49%
same,"activity, negative = inhibition",[2],-21.4%
same,Potency,[3],> 20.6 µM
